The values below come from PubChem BioAssay (Tox21).

Where “and” joins values, the source holds several entries; their conditions need not be identical. Equal values may be shown once. A number with no mark means an inactive call. Calls of active or inactive are those of the source. Unless noted, calls follow the shape of the dose curve; as a rule, active = well fitted curve in the direction sought with a large enough effect in the repeat runs; inconclusive = weak or mixed curves; inactive = no such curve, though single readings can be large; an effect the other way counts as inactive or inconclusive.

Assay [1] concerns thyroid hormone receptor (rat, GH3 cells). Briefly: qHTS assay to identify small molecule agonists of the thyroid receptor (TR) signaling pathway (AID 743066; calls by dose curve). (In general: Quantitative high-throughput screening tests each substance at several concentrations.)
The target in assay [2] is Estrogen receptor (Homo sapiens) (UniProt P03372). Briefly: qHTS assay to identify small molecule antagonists of the estrogen receptor alpha (ER-alpha) signaling pathway (AID 743069; active = well fitted curve in the direction sought with a large enough effect in the signal ratio in the repeat runs, not every such curve was filed as active; inconclusive = weak or mixed curves, or effect the other way; inactive = no such curve, though single readings can be large or run the other way; the % refers to the signal ratio; also: potency is read from the fitted curve at half-maximal effect). The gist of the method:
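HEK293 ER-alpha-UAS-bla GripTite cells, held overnight in 2% charcoal-stripped FBS, 5,000 cells/well, preincubated 4 h, then compound plus 17beta-estradiol for 18 h at 37C. Beta-lactamase read by LiveBLAzer B/G FRET substrate, 2 h at room temperature.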

Assay [3] in a line: qHTS assay to identify small molecule antagonists of the estrogen receptor alpha (ER-alpha) signaling pathway - cell viability counter screen (AID 743074; calls by dose curve;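 also: HEK293 cells carrying ER-alpha-UAS-bla reporter stimulated with 17beta-estradiol; nearly all actives have a fitted effect of over 45% in size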; also: potency is read from the fitted curve at half-maximal effect).
Assay [4] addresses Estrogen receptor (Homo sapiens) (UniProt P03372). Nature of the assay: qHTS assay to identify small molecule agonists of the estrogen receptor alpha (ER-alpha) signaling pathway (AID 743075; calls by dose curve; also: potency is read from the fitted curve at half-maximal effect).
For assay [5] the target is unchanged. Briefly: qHTS assay to identify small molecule agonists of the estrogen receptor alpha (ER-alpha) signaling pathway using the BG1 cell line (AID 743079). Also: nearly all actives have a fitted effect of over 20% in size. Also: potency is read from the fitted curve at half-maximal effect. The conditions noted are these: BG1Luc4E2 cells, ERE-luciferase agonist, 22 h; activation: at 70.3 µM (top of the series).
Assay [6] can be described thus: qHTS assay to identify small molecule antagonists of the estrogen receptor alpha (ER-alpha) signaling pathway using the BG1 cell line (AID 743080; calls by dose curve;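 also: BG1 cells stimulated with 17beta-estradiol alongside compound; nearly all actives have a fitted effect of over 25% in size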; also: potency is read from the fitted curve at half-maximal effect). The conditions noted are these: BG1Luc4E2 ERE-luciferase antagonist mode, luminescence; activity change, negative = inhibition: at 70.3 µM (top of the series). The gist of the method: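 Luciferase inhibition measured with ONE-Glo after 30 min at RT in BG1Luc4E2 cells given test compounds and 17beta-estradiol for 21.5 h at 37 C; CellTiter-Fluor viability read in the same wells beforehand.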

Assay [7] can be described thus: qHTS assay to identify small molecule antagonists of the estrogen receptor alpha (ER-alpha) signaling pathway using the BG1 cell line - cell viability counter screen (AID 743081).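 Also: compound given together with 17beta-estradiol as the ER stimulus; nearly all actives have a fitted effect of over 45% in size.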
The target of the next assay is Aromatase (Homo sapiens) (UniProt P11511). Nature of the assay: qHTS assay to identify aromatase inhibitors (AID 743083). Also: nearly all actives have a fitted effect of over 55% in size. Also: potency is read from the fitted curve at half-maximal effect.
Assay [8] can be described thus: qHTS assay to identify aromatase inhibitors - cell viability counter screen (AID 743084).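 Also: cells stimulated with testosterone during compound exposure; nearly all actives have a fitted effect of over 55% in size.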 Also: potency is read from the fitted curve at half-maximal effect.
In assay [9] the target is Aryl hydrocarbon receptor (Homo sapiens) (UniProt P35869). Briefly: qHTS assay to identify small molecule that activate the aryl hydrocarbon receptor (AhR) signaling pathway (AID 743085). Also: nearly all actives have a fitted effect of over 15% in size. Also: potency is read from the fitted curve at half-maximal effect.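 As to activation: HG2L7.5c1 human HepG2 liver cells with stably integrated DRE-driven firefly reporter.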 The gist of the method:
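Luminescence (ONE-Glo) from a dioxin-responsive-element luciferase reporter in HG2L7.5c1 HepG2 cells after 24 hr compound exposure at 37C; viability measured by CellTiter-Fluor fluorescence beforehand.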

Assay [10] is described as follows: qHTS assay to identify small molecule that activate the aryl hydrocarbon receptor (AhR) signaling pathway - cell viability counter screen (AID 743086). Also: nearly all actives have a fitted effect of over 45% in size. Also: potency is read from the fitted curve at half-maximal effect.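 As to viability change, negative = cytotoxic: HepG2 liver cells carrying the AhR DRE luciferase reporter.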 The method in brief:
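HepG2-AhR-luc (HG2L7.5c1) cells, 4000/well, treated 24 h at 37 C with compound; viability measured as CellTiter-Fluor fluorescence after 30 min in the same wells as the luciferase read.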

In assay [11] the target is Peroxisome proliferator-activated receptor gamma (Homo sapiens) (UniProt P37231). Nature of the assay: qHTS assay to identify small molecule agonists of the peroxisome proliferator-activated receptor gamma (PPARg) signaling pathway (AID 743094; active = well fitted activation curve with a large enough effect in the signal ratio in the repeat runs, not every such curve was filed as active; inconclusive = weak or mixed curves, or effect the other way; inactive = no such curve, though single readings can be large or run the other way; the % refers to the signal ratio; also: potency is read from the fitted curve at half-maximal effect). The method in brief: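 Beta-lactamase FRET fluorescence was the read-out after a 1 h room-temperature substrate step, following 17 h compound treatment at 37C of HEK293H cells expressing a UAS-driven bla reporter responsive to PPARg.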

Assay [12] shares this target. Nature of the assay: qHTS assay to identify small molecule antagonists of the peroxisome proliferator-activated receptor gamma (PPARg) signaling pathway (AID 743191; calls by dose curve; also: nearly all actives have a fitted effect of over 30% in size). The gist of the method:
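GeneBLAzer PPARg UAS-bla HEK293H cells, 5 h post-plating, exposed to compounds 17 h at 37C. LiveBLAzer B/G FRET substrate added for 1 h at room temperature; beta-lactamase reporter read by fluorescence intensity.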

The nature of assay [13]: qHTS assay to identify small molecule antagonists of the peroxisome proliferator-activated receptor gamma (PPARg) signaling pathway - cell viability counter screen (AID 743194). Also: nearly all actives have a fitted effect of over 55% in size. Also: potency is read from the fitted curve at half-maximal effect. The method in brief:
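Cytotoxicity counter screen in PPARg-bla HEK293H cells, same wells as reporter assay. Compounds plus 50 nM rosiglitazone (final) for 17 h at 37 C, then viability read by CellTiter-Glo luminescence.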

Assay [14] can be described thus: qHTS assay for small molecule agonists of the antioxidant response element (ARE) signaling pathway - cell viability counter screen (AID 743203; calls by dose curve; also: nearly all actives have a fitted effect of over 55% in size; also: potency is read from the fitted curve at half-maximal effect). The gist of the method:
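HepG2 cells carrying ARE-driven beta-lactamase; 2,000 cells/well; 5 hrs plating; compound pinned from DMSO; 16 hrs 37C/5% CO2; CellTiter-Glo added; 30 min RT; luminescence.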

A short description of assay [15]: qHTS assay for small molecule activators of the heat shock response signaling pathway - cell viability counter screen (AID 743209). Also: nearly all actives have a fitted effect of over 50% in size. Also: potency is read from the fitted curve at half-maximal effect. The gist of the method: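 Luminescence from CellTiter-Glo, added after the beta-lactamase FRET read, gave the viability signal. Cells were HSE-bla HeLa treated with DMSO-dissolved compounds for 5 h at 37 C following overnight plating.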

Assay [16] in a line: qHTS assay for small molecule activators of the heat shock response signaling pathway (AID 743210; active = well fitted activation curve with a large enough effect in the signal ratio in the repeat runs, with a control signal flat, not every such curve was filed as active; inconclusive = weak or mixed curves; the % refers to the signal ratio). The method in brief:
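HSE-bla HeLa cells (beta-lactamase reporter under heat shock response elements), plated overnight, then exposed to compounds 5 h at 37 C; LiveBLAzer B/G FRET substrate added, 2.5 h at room temperature, fluorescence intensity read.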

Assay [17] is described as follows: qHTS assay to identify small molecule antagonists of the thyroid receptor (TR) signaling pathway (AID 743065). Also: nearly all actives have a fitted effect of over 55% in size. Also: potency is read from the fitted curve at half-maximal effect. The method in brief: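 GH3.TRE-Luc rat pituitary cells (two TREs driving luciferase) were dosed with compound, then stimulated with 1 nM T3 (final) for 23.5 h at 37 C. ONE-Glo luminescence was the read-out, with CellTiter-Fluor fluorescence as the cytotoxicity counter-screen.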

Assay [18] can be described thus: qHTS assay for small molecule agonists of the antioxidant response element (ARE) signaling pathway (AID 743202; active = well fitted activation curve with a large enough effect in the signal ratio in the repeat runs, not every such curve was filed as active; inconclusive = weak or mixed curves, or effect the other way; inactive = no such curve, though single readings can be large or run the other way; the % refers to the signal ratio; also: potency is read from the fitted curve at half-maximal effect). The method in brief: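 ARE-bla HepG2 cells (beta-lactamase reporter under the antioxidant response element), plated 5 hours, then exposed to compounds 16 hours at 37 C. LiveBLAzer B/G FRET substrate added for 2 hours at room temperature; fluorescence intensity read.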
% is scaled to controls: 0 for no effect and ±100 for the full control effect.

Chain of Estrogen receptor (Homo sapiens) (P03372 whole entry, looked up): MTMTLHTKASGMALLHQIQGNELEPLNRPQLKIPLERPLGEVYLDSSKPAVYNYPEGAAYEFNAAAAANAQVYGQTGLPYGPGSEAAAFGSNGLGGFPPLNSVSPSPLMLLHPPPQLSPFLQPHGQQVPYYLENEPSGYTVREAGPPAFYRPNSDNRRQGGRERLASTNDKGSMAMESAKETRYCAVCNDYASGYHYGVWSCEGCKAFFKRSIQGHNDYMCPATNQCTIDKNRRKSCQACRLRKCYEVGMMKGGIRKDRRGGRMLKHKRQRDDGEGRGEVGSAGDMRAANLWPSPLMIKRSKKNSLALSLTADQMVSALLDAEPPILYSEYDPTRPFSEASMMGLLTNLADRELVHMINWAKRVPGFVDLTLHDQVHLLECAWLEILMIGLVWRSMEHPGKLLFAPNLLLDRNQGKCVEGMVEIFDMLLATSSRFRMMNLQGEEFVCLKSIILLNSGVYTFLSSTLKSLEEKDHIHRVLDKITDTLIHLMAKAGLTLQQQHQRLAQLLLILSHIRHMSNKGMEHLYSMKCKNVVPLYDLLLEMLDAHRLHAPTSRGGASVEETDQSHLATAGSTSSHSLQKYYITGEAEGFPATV
Chain of Peroxisome proliferator-activated receptor gamma (Homo sapiens) (P37231 whole entry, looked up): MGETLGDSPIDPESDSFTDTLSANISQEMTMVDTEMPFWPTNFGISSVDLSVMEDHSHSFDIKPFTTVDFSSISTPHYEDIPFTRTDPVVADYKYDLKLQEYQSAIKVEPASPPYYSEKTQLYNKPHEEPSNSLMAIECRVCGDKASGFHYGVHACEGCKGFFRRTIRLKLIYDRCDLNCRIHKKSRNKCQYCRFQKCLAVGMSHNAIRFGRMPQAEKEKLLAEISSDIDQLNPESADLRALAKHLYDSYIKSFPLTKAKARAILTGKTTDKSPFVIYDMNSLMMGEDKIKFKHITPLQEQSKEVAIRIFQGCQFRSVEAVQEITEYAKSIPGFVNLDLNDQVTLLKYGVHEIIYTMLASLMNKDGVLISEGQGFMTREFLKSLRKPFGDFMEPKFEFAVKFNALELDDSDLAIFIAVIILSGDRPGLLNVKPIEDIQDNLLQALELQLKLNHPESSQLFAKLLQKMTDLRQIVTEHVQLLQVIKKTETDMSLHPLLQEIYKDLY
Chain of Aromatase (Homo sapiens) (P11511 whole entry, looked up): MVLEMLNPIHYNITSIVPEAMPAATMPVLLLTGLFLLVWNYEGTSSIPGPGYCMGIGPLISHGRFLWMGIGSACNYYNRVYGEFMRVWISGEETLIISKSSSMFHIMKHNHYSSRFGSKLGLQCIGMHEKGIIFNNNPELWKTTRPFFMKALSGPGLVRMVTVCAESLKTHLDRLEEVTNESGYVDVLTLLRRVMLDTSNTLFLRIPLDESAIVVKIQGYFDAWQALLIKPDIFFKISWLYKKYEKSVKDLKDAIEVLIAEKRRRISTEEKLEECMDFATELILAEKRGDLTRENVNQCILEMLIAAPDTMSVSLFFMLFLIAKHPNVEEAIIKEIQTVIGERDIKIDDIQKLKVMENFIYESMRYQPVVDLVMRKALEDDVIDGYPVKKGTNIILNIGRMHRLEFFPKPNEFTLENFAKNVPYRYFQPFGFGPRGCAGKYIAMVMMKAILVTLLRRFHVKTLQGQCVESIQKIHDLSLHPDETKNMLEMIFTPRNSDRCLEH
Chain of Aryl hydrocarbon receptor (Homo sapiens) (P35869 whole entry, looked up): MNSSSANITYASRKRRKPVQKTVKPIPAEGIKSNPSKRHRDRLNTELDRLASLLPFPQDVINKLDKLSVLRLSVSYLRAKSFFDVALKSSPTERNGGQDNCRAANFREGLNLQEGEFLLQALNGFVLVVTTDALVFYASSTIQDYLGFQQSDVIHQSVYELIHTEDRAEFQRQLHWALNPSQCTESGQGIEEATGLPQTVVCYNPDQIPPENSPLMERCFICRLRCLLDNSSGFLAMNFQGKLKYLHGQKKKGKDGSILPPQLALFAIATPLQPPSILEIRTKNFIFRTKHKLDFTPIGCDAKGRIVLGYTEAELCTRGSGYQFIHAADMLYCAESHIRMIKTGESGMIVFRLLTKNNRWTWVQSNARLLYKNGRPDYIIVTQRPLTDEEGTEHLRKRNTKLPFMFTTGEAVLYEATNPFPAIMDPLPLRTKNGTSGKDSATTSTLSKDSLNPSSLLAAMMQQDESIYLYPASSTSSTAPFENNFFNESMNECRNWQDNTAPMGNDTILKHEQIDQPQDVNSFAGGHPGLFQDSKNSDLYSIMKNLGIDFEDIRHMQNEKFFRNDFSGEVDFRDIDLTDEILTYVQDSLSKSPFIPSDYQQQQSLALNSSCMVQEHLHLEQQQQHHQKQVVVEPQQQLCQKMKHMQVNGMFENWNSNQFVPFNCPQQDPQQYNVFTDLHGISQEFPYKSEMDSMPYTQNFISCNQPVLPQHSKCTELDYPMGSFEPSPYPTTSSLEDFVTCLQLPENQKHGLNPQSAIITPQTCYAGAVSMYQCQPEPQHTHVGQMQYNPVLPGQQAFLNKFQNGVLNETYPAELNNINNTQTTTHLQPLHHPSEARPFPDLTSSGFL

Regarding `CCCCNc1c(C(=O)OCC)c(C)nc2c1cnn2CC`, the Potency result in assay [1], in assay [2], in assay [3], in assay [4], in [5] and in [6] was “inactive” throughout. In addition, the Potency entry (in [7]; in the assay with Aromatase (Homo sapiens); in assay [8]; in assay [10]; in assay [11]; in assay [12]) was “inactive” in each case. The Potency result in [13], in assay [14], in assay [15] and in assay [16] was “inactive” each time. Besides, the Potency in assay [9] was 4.73 µM (active).
For the molecule `CCN(CC)CCOc1ccc(C(O)(Cc2ccc(Cl)cc2)c2ccc(C)cc2)cc1` (stereo not given), the Potency in [17] is 7.5 µM (active); in [2], 23.9 µM [inconclusive] (active); with Aromatase (Homo sapiens) it was 29.8 µM (active); in assay [10], 29.8 µM (active); in [13] it was 29.8 µM (active); in assay [14], 21.1 µM (active). The Potency entry in assay [4], in assay [6], in [7], in [8], in assay [9] and in assay [15] was “inactive” each time.
`O=C(Oc1ccccc1)c1cccc(C(=O)Oc2ccccc2)c1`: the Potency result (in assay [17]; in assay [1]; with Aromatase (Homo sapiens); in [10]; in assay [15]) was “inactive” in each case.
In the case of `COc1cc(C(C)C)c2c(c1)S(=O)(=O)N(COc1cc(=O)n3cccc(OCCN4CCCCC4)c3n1)C2=O`, the Potency result in [1], in assay [3], in assay [4], in assay [5], in assay [6] and in [7] was “inactive” in each case. The Potency entry in assay [9], in assay [11], in assay [13], in assay [14], in assay [15] and in [16] was “inactive” throughout.
For `C[n+]1c2cc(N)ccc2cc2ccc(N)cc21` (tested in a mixture with another compound), the Potency in [17] was 6.68 µM (active); with Aromatase (Homo sapiens), 18.8 µM (active); in [9], 9.44 µM (active); in assay [15], 29.8 µM (active). Moreover, the Potency entry in [3], in assay [14] and in assay [16] was “inactive” in each case.
Turning to `CCCCCCCC/C=C\CCCCCCCC(=O)N(C)CC(=O)O`, the Potency in assay [17] is 61.1 µM (active); in assay [11] it was 6.92 µM (active); in assay [15] it was 21.9 µM (active). Besides, the Potency entry in assay [5], in assay [6], in assay [7] and in assay [9] was “inactive” throughout.
Regarding `N[C@@H](CSSC[C@H](N)C(=O)O)C(=O)O`, the Potency result (in assay [17]; in assay [1]; in assay [3]; in assay [7]; in the assay with Aromatase (Homo sapiens); in assay [8]) was “inactive” in each case. Further, the Potency result in assay [9], in assay [10] and in assay [11] was “inactive” throughout. Besides, in assay [12], the ratio activity, negative = inhibition was 3.31% [at 0.55 µM]. Moreover, the activity change, negative = cytotoxicity in assay [13] was 9.18% [at 0.55 µM]. Also, the activation in assay [18] was 9.27% [at 0.756 µM]. The viability change, negative = cytotoxic in [14] was -0.389% [at 0.756 µM].
`O=C(O)CCn1c2c(c3ccccc31)C[C@H](NS(=O)(=O)c1ccc(F)cc1)CC2`: the Potency result (in [17]; in assay [1]; in assay [3]; with Aromatase (Homo sapiens); in [8]; in assay [9]) was “inactive” each time. Also, the Potency entry in [10], in [13] and in assay [15] was “inactive” throughout.
As to `CCCN(CCc1cccs1)[C@H]1CCc2c(O)cccc2C1`, the Potency entry in assay [1], in [2], in [3], in assay [4], in [5] and in assay [6] was “inactive” in each case. Further, the Potency entry in assay [7], in assay [8], in assay [10], in [11], in assay [13] and in [18] was “inactive” throughout. Moreover, the Potency entry in assay [14], in assay [15] and in assay [16] was “inactive” in each case. Also, in the assay with Aromatase (Homo sapiens), the Potency was 26.6 µM (active).
As to `CCN1CCN(c2cc(-c3ccc(F)cc3)c3c(n2)CCCCCC3)CC1`, the Potency in assay [17] is 18.8 µM (active). Besides, the Potency entry (in assay [1]; in [3]; with Aromatase (Homo sapiens); in assay [8]; in assay [9]; in assay [10]) was “inactive” in each case. Also, the Potency entry in [11], in assay [12], in [13], in [14], in [15] and in assay [16] was “inactive” throughout.
As for `CC(C)c1ccc(O)c(C(C)C)c1`, the Potency result in [1], in [2], in assay [4], in assay [5], in assay [7] and in assay [9] was “inactive” each time. Besides, the Potency result in assay [10], in assay [11], in [13] and in [15] was “inactive” throughout. In addition, the Potency in assay [6] was 54.5 µM (active).
On to `CC(C)(c1cc(Br)c(O)c(Br)c1)c1cc(Br)c(O)c(Br)c1`, for which the Potency in [17] was 27.2 µM (active) and 48.4 µM (active) and 51.6 µM (active); in [13], 54.8 µM (active) and 43.5 µM (active) and 46.3 µM (active); in [18] it was 23 µM (active); in assay [14], 60.9 µM (active) and 57.9 µM (active). Moreover, the Potency result in assay [1], in assay [7] and in assay [10] was “inactive” in each case.
Take `COc1ccc2sc(C(=O)Nc3nnn[nH]3)c(OC(C)C)c2c1`: the Potency in assay [17] is 6.09 µM (active); in assay [6], 54.3 µM (active); in [11], 5.47 µM (active). The Potency result in [4], in [7], in assay [8], in assay [9], in assay [14] and in [16] was “inactive” throughout.
In the case of `CC(=O)OC(OC(C)=O)c1ccc([N+](=O)[O-])o1`, the Potency in [17] is 13.9 µM (active); with Aromatase (Homo sapiens) it was 17.5 µM (active); in assay [8], 13.9 µM (active); in [13], 49.8 µM (active); in assay [18] it was 15.6 µM (active); in assay [14] it was 62.2 µM (active). In addition, in assay [15], the Potency is 19.8 µM (active). Further, the Potency entry in [1] and in [9] was “inactive” throughout.
As to `O[C@@H](c1cc(C(F)(F)F)nc2c(C(F)(F)F)cccc12)[C@H]1CCCCN1`, the Potency was 5.96 µM (active) in assay [17]; 23.9 µM (active) in assay [3]; 26.8 µM [inconclusive] (active) in [4]; 2.37 µM (active) in assay [5]; 23.7 µM (active) with Aromatase (Homo sapiens); 26.6 µM (active) in [8]. Besides, the Potency in [10], in [13] and in [14] was 29.8 µM (active) throughout. For the same molecule, the Potency result in [6], in [7], in assay [9] and in [15] was “inactive” each time.
